Our source for the growth inhibition, inhibition and outcome values is PubChem BioAssay.

Values without a mark were called inactive. For part of these data: Measured potencies and affinities stand elsewhere. Calls of active or inactive are those of the source. Unless noted, how the calls were made is not given here.

Assay [1] can be described thus: antimalarial activity against Dd2 strain (AID 2302;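 active means growth inhibition above 50% at the single 2 µM test dose, taken to imply half-maximal potency below 2 µM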;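 further: 0% = DMSO untreated growth and 100% = chloroquine plus artemisinin killed control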). Particulars: P. falciparum Dd2 in RBCs, LDH growth readout, 72 h; at 2 µM; hits give high values.
The nature of assay [2]: human hepatoma cell viability loss – ATP luminescence, cytotoxicity control for P. falciparum antimalarial project, primary screen (AID 2303;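 active means inhibition above 50%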;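 further: 0% = DMSO wells and 100% = digitonin-killed cells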). The note with it: HepG2 viability, 24-48 h, at 10 µM, hits give high values.
The target of assay [3] is L-lactate dehydrogenase (Plasmodium falciparum (isolate CDC / Honduras)) (UniProt Q27743). Kind of assay: PfLDH activity inhibition – cell lysate, 3D7 strain, counter-screen for P. falciparum growth inhibition project (AID 2304).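 Further: 0% = vehicle and 100% = reference inhibitor.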 Particulars: P. falciparum 3D7 crude extract, LDH APAD/NBT absorbance; at 2 µM; hits give high values.
The nature of assay [4]: inhibition of 3D7 malaria parasite growth – strain 3D7 (AID 2306).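 Further: 0% = DMSO wells and 100% = chloroquine plus artemisinin control wells.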 Particulars: P. falciparum 3D7 erythrocytic growth, LDH absorbance, 72 h; at 2 µM; hits give high values.
In assay [5] the target is Calcium-dependent protein kinase 1 (Plasmodium falciparum (isolate 3D7)) (UniProt P62344). Kind of assay: PfCDPK1 kinase inhibitors, biochemical, TCAMS library (AID 1159585; cut-off not given, nearly all actives have IC50 up to about 0.98 µM;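 further: inhibitors leave more ATP so luminescence rises with inhibition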). The note with it: recombinant PfCDPK1, Kinase-Glo ATP depletion luminescence.
For assay [6], the target named is Plasmodium falciparum protein kinase 6 (PK6, PF3D7_1337100) (UniProt Q8IDW1). Kind of assay: PfPK6 kinase inhibitors, biochemical, TCAMS library (AID 1159586). Particulars: recombinant PfPK6, Kinase-Glo ATP depletion luminescence.
For assay [7], the target named is Protein kinase 7 (PK7), Plasmodium falciparum 3D7 (PF3D7_0213400) (UniProt Q7YTF7). Kind of assay: inhibition of Plasmodium PK7 catalytic activity – biochemical, TCAMS antimalarial set, Kinase-Glo luminescence (AID 1159587). Particulars: recombinant PfPK7, Kinase-Glo ATP depletion luminescence.
For assay [8], the target named is Calcium-dependent protein kinase 4 (Plasmodium falciparum (isolate 3D7)) (UniProt Q8IBS5). Kind of assay: PfCDPK4 kinase inhibitors, biochemical, TCAMS library (AID 1159588; cut-off not given, nearly all actives have IC50 up to about 0.91 µM). Particulars: recombinant PfCDPK4, Kinase-Glo ATP depletion luminescence.
Calcium-dependent protein kinase 4 (Plasmodium falciparum (isolate 3D7)), sequence (Q8IBS5 whole entry, looked up): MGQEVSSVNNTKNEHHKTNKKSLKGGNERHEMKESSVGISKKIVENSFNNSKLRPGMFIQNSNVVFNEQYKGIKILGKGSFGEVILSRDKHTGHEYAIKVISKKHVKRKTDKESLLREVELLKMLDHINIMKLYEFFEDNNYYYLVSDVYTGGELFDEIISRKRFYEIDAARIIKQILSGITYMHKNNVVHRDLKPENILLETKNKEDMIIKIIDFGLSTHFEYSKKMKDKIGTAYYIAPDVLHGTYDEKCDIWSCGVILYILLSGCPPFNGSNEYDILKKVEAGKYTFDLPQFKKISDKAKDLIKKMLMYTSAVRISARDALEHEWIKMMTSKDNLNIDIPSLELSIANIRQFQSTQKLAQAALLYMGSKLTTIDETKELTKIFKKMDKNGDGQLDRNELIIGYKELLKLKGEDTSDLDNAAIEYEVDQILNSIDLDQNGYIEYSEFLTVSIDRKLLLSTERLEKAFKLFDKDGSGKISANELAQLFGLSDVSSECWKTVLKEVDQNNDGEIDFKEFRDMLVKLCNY

Plasmodium falciparum protein kinase 6 (PK6, PF3D7_1337100), sequence (Q8IDW1 1-305): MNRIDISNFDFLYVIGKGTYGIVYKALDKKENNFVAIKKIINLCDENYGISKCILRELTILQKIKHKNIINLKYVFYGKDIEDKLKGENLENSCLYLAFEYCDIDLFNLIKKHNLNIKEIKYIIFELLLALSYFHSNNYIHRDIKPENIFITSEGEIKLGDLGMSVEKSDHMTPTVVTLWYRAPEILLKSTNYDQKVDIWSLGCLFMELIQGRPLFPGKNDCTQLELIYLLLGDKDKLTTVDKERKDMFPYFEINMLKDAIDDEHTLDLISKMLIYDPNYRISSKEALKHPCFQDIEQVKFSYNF
Protein kinase 7 (PK7), Plasmodium falciparum 3D7 (PF3D7_0213400), sequence (Q7YTF7 1-343): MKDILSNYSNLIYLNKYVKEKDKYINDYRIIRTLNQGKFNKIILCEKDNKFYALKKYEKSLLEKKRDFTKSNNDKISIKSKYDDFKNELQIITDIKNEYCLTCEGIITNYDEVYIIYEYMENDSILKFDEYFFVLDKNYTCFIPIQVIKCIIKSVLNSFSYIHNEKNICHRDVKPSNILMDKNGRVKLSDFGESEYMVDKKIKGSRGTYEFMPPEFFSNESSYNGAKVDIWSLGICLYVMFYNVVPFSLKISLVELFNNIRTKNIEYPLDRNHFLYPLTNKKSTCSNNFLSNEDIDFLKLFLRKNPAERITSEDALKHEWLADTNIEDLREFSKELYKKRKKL
L-lactate dehydrogenase (Plasmodium falciparum (isolate CDC / Honduras)), sequence (Q27743 whole entry, looked up): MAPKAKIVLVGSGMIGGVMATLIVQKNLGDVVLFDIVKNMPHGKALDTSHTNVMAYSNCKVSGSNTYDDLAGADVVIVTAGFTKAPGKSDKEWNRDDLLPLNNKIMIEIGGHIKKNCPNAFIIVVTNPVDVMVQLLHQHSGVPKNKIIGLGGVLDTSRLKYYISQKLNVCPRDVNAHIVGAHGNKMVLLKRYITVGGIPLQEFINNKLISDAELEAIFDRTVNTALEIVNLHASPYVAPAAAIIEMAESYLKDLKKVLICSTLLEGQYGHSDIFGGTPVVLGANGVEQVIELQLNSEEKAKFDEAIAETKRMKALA
Calcium-dependent protein kinase 1 (Plasmodium falciparum (isolate 3D7)), sequence (P62344 whole entry, looked up): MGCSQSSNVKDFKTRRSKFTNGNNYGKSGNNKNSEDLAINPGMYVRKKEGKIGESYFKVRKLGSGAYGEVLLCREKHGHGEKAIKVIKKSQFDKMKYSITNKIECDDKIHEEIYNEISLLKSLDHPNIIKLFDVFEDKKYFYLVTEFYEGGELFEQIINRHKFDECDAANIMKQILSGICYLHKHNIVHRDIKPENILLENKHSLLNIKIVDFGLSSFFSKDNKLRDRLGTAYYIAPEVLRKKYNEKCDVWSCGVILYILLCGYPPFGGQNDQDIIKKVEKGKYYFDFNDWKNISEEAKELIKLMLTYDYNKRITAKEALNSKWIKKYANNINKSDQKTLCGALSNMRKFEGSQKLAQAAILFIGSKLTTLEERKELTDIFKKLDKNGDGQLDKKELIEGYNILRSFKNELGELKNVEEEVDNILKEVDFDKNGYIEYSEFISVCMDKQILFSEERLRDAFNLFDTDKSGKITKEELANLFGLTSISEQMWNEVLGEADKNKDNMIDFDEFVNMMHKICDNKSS

As to `CC(C)CNCc1cccc(-c2ccccc2CN(C(=O)NCCc2ccccc2)C2CCN(Cc3ccccc3)CC2)c1`, the growth inhibition was 82% (active) in assay [1] and 89% (active) in assay [4]. The inhibition in assay [2] is 42%; in assay [3] it was -6%. For the same compound, the outcome in assay [5], in assay [6], in assay [7] and in assay [8] was inactive.

`OCc1c(Cl)cc(Cl)cc1CNCCCNc1nc2ccccc2[nH]1`: the growth inhibition in assay [1] is 2%; in assay [4] it was 102% (active). In addition, the results for the inhibition in assay [2] and in assay [3] were -6% and -2%, respectively. The result in assay [5], in assay [6], in assay [7] and in assay [8] was inactive.

With `CC(=NN=C(N)N)c1ccc2c(c1)Cc1ccccc1-2`, the values for the growth inhibition in assay [1] and in assay [4] were 10% and 101% (active), respectively. For the same compound, the values for the inhibition in assay [2] and in assay [3] were 44% and 5%, respectively. Besides, the outcome in assay [5], in assay [6], in assay [7] and in assay [8] was inactive.
